Only a selection was taken, and hits are over-represented in it overall.
KDM5B inhibitor: Primary screen for KDM5B Histone Demethylases FDH-coupled qHTS; Lysine-specific demethylase 5B (Homo sapiens), Q9UGL1; Potency, µM (highest dose often 57.7 µM), most hits filed as inhibitors; 2.6% of 220,000 active; KDM5B demethylase, FDH-coupled NADH fluorescence (FDH is formaldehyde dehydrogenase); active means well fitted inhibition curve with a large enough effect; further: nearly all actives have a fitted effect of over 70% in size
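Compound dilutions met 200 nM (final) KDM5BΔAP for 10 min at room temperature before substrate addition. The substrate mix held 12.5 µM H3K4me3 with cofactors 25 µM α-ketoglutarate and 50 µM Fe²⁺. NADH signal gain over 30 min defined activity.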
Large screens that a line does not name were inactive; ! = a repeat was not active.

Cc1nc(Cc2nn3c(-c4ccccc4)nnc3s2)cs1	none
COc1ccc(C(=O)NC2CCN(c3cc(-c4ccc(F)cc4)[nH]n3)CC2)cc1F	none
CC(C)CNC(=O)C(NC(=O)c1ccccc1)C1CCN(C(=O)c2ccccc2)CC1 (centres undefined)	none
CC(C)(C)CC(=O)Nc1nc2c(s1)C[C@@H]1[C@](C)(CO)[C@H](O)CC[C@@]1(C)[C@@H]2CC(=O)NCc1ccco1	none
Cc1ccc(Nc2nc(CN3CCN(S(=O)(=O)c4ccccc4F)CC3)cs2)cc1	none
CN(C)c1ccc(-c2ccnc(N[C@H]3CO[C@H]4[C@@H]3OC[C@H]4OC(=O)Nc3cccc(C#N)c3)n2)cc1	none
Brc1ccc(CN2CCC(c3nc4ncccc4[nH]3)C2)cc1 (centres undefined)	KDM5B inhibitor 20µM!
Cc1noc([C@@H](C)NC(=O)NC2(c3ccccc3)CCOCC2)c1C(=O)O	none
Cc1ccc(S(=O)(=O)N[C@H]2CO[C@H]3[C@@H]2OC[C@@H]3n2nnnc2Oc2ccc(-n3cncn3)cc2)cc1	none
COc1ccc(C(=O)N2CCN(Cc3ccccc3)CC(O)C2)c(OC)n1 (centres undefined)	none
Cc1cc2oc(C(=O)NCC(c3cccs3)N3CCCCCC3)cc(=O)c2cc1Cl (centres undefined)	none
O=C(NCc1cccs1)c1cc(-c2cccnc2)nc2ccccc12	none
O=C(NC1=NCCS1)c1ccc2nccnc2c1	none
FC(F)(F)CN1C2CCC1CN(c1cnccn1)C2	none
CCCCCCc1cc2c3c(c(=O)oc2cc1OCC(=O)C(C)(C)C)CCC3	none
CCOc1nccn2c(-c3ccc(CNC(=O)c4ccnn4C)cc3)cnc12	KDM5B inhibitor 40µM
O=C(Cn1ccn2nc3c(c2c1=O)CCCCC3)Nc1cc(F)ccc1F	KDM5B inhibitor 28.2µM
OCCC1CN(c2ccc(-c3nc(CCCc4ccccc4)no3)cn2)CCO1 (centres undefined)	KDM5B inhibitor 20µM
CSc1cccc(NC(=O)C(C)Br)c1 (centres undefined)	none
CN1CCOc2c(C(=O)NCCc3cnc[nH]3)cc(-c3ccccc3)cc21	KDM5B inhibitor 31.6µM
O=c1cc(-c2cccnc2)nc(-c2ccc(CN3CC[C@@H](O)C3)cc2)[nH]1	none
O=[N+]([O-])c1c(NC2CCN(C3CC3)CC2)ccc2ncccc12	none
CC(=O)N1CC2(CCN(CC3CC3)CC2)Cc2ccccc21	none
COc1cccc(NC(=O)c2nnn(Cc3nc(-c4ccc(OC)c(OC)c4)oc3C)c2N)c1	none
CC(C)Oc1ccc2c(NC(=O)c3cccnn3)nn(CC(F)(F)F)c2c1	none
CC1(C)Cc2cccc(OCc3ccc(C(N)=O)cc3)c2O1	none
CN1CCC(CNc2ncc(C(C)(C)C(=O)O)c(N3CCOCC3)n2)CC1	none
COc1ccc(OC)c(-n2nnc(C(=O)NCc3ccco3)c2N)c1	none
COc1ccc2cc(-c3[nH]ncc3CN3CCCC3c3nonc3C)ccc2c1 (centres undefined)	none
CC(C)c1noc(-c2cccn3c(CNC(=O)Cc4ccc(F)cc4)nnc23)n1	KDM5B inhibitor 14µM
COCCOC1CCOC2(CCN(C(=O)Nc3ccccc3F)CC2)C1 (centres undefined)	none
COc1nc2nc(CCc3ccccc3)n(C)c2cc1Nc1ccncn1	none
Cc1ccc(-n2c(=O)c3c(cc(C)n3C)n(CC(=O)Nc3ccccc3F)c2=O)cc1	none
CCOc1ccccc1-c1nc(-c2nnn3c2COC(c2ccccc2Cl)C3)no1 (centres undefined)	KDM5B inhibitor 28.2µM
Cc1nnc(SC(C)C(=O)c2c[nH]c3ccccc23)s1 (centres undefined)	none
CCC(CC)C(=O)Nc1nonc1-c1ccc(Br)cc1	none
O=C(CSc1ccc2ccccc2c1)c1ccc[nH]1	none
CN(CC(=O)NC(C)(C)C)C(=O)c1cc2ccccc2oc1=O	none
COCCNC(=O)Cn1ccn2nc(-c3ccc(F)cc3)c(CO)c2c1=O	none
CC(Sc1ncc(C(F)(F)F)cc1Cl)C(N)=O (centres undefined)	none
CN(Cc1ccccc1)Cc1cc(C[C@H]2CNCC[C@H]2CC(=O)NC2CCCCC2)no1	none
Cc1cccc(C(=O)NCc2ccc(C)s2)n1	none
CC1Sc2ccc(C(=O)Nc3nc(-c4cccnc4)cs3)cc2NC1=O (centres undefined)	none
COc1cc(OC)cc(C(=O)N2CCCC3(C2)Nc2cccnc2NC3=NC2CCCC2)c1 (centres undefined)	KDM5B inhibitor 28.2µM
Cc1ccccc1C(=O)N1CCc2nc3cc[nH]n3c(=O)c2C1	KDM5B inhibitor 28.2µM
Cc1ccccc1OCC(=N)N	none
Cc1noc(C)c1-c1cc2cc(C(C)C)oc2c(NCCc2ccccn2)n1	none
CC(C)c1noc(-c2cccn3c(CNC(=O)c4ccc(F)c(F)c4)nnc23)n1	KDM5B inhibitor 11.2µM
CCCN1C=NS(=O)(=O)c2cc(C(=O)NC(C)c3ccccc3)ccc21 (centres undefined)	none
O=C(Cn1ncc2ccccc2c1=O)Nc1ccc(F)c(F)c1	none
Cc1n[nH]c(C)c1C(NC(=O)c1c(C)c2cccc(C)c2n1C)C(=O)O (centres undefined)	none
COc1ccc(NC(=O)c2nnn3c2COC(c2ccc(F)cc2)C3)cc1Cl (centres undefined)	none
CN(C)CC(=O)NC(=O)NCc1ccccc1	none
CCCCc1ccc(NC(=O)N2CCN(Cc3ccc(Cl)s3)CC2)cc1	none

From PubChem
